# Measurements published in the supplement of paper PMC8728848.
# About 410 targets per protein were measured; listed, in parts, are those with the strongest signals and a random draw of the rest.
# B1: SSA (Sclerotinia sclerotiorum), A7XUK7 (protein)
# chain: MGFKGVGTYEIVPYQAPSLNLNAWEGKLEPGAVVRTYTRGDKPSDNAKWQVALVAGSGDSAEYLIINVHSGYFLTATKENHIVSTPQISPTDPSARWTIKPATTHQYEVFTINNKVSELGQLTVKDYSTHSGADVLSASAKTADNQKWYFDAK
# Experiments:
# Assay in all cases: glycan array binding signal (z-score within array); higher = stronger binding
# Settings in all cases: glycan notation: IUPAC condensed, linker removed
# Fuc(a1-2)Gal(b1-4)GlcNAc = target: Fuc(a1-2)Gal(b1-4)GlcNAc
# How it was run: (§1)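 Glycan array data were curated from 3228 arrays in the Consortium for Functional Glycomics database and kept only where the protein sequence was available. Glycan names were converted to IUPAC-condensed notation, and columns mapping to the same glycan were averaged. The binding signal is a within-array Z-score, averaged across arrays of the same protein sequence at different concentrations or buffers and across linkers. Negative Z-scores can be read as non-binding.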
# [1] = target: Fuc(a1-2)Gal(b1-4)[Fuc(a1-3)]GlcNAc(b1-2)Man(a1-3)[Fuc(a1-2)Gal(b1-4)[Fuc(a1-3)]GlcNAc(b1-2)Man(a1-6)]Man(b1-4)GlcNAc(b1-4)GlcNAc
# How it was run: as §1
# [2] = target: Fuc(a1-2)Gal(b1-4)[Fuc(a1-3)]GlcNAc(b1-3)Gal(b1-4)[Fuc(a1-3)]GlcNAc
# How it was run: as §1
# [3] = target: Fuc(a1-2)[Gal(a1-3)]Gal(b1-3)GlcNAc(b1-2)Man(a1-3)[Fuc(a1-2)[Gal(a1-3)]Gal(b1-3)GlcNAc(b1-2)Man(a1-6)]Man(b1-4)GlcNAc(b1-4)GlcNAc
# How it was run: as §1
# [4] = target: Fuc(a1-2)[Gal(a1-4)]Gal(b1-4)GlcNAc
# How it was run: as §1
# [5] = target: Fuc(a1-2)[GalNAc(a1-3)]Gal(b1-4)Glc
# How it was run: as §1
# [6] = target: Fuc(a1-2)[GalNAc(a1-4)]Gal(b1-4)GlcNAc
# How it was run: as §1
# Gal(a1-3)Gal(b1-3)GlcNAc = target: Gal(a1-3)Gal(b1-3)GlcNAc
# How it was run: as §1
# Gal(a1-3)GalNAc = target: Gal(a1-3)GalNAc
# How it was run: as §1
# [7] = target: Gal(b1-4)GlcNAc(b1-3)Gal(b1-4)GlcNAc(b1-3)Gal(b1-4)GlcNAc
# How it was run: as §1
# Gal6S(b1-4)GlcNAc6S = target: Gal6S(b1-4)GlcNAc6S
# How it was run: as §1
# GalNAc(a1-3)Gal = target: GalNAc(a1-3)Gal
# How it was run: as §1
# GalNAc(b1-3)Gal = target: GalNAc(b1-3)Gal
# How it was run: as §1
# [8] = target: GalNAc(b1-3)Gal(a1-4)Gal(b1-4)GlcNAc
# How it was run: as §1
# [9] = target: GalNAc(b1-3)Gal(a1-4)Gal(b1-4)GlcNAc(b1-3)Gal(b1-4)Glc
# How it was run: as §1
# GalNAc(b1-4)GlcNAc = target: GalNAc(b1-4)GlcNAc
# How it was run: as §1
# Glc(a1-6)Glc(a1-6)Glc = target: Glc(a1-6)Glc(a1-6)Glc
# How it was run: as §1
# [10] = target: GlcNAc(a1-4)Gal(b1-4)GlcNAc(b1-3)Gal(b1-4)[Fuc(a1-3)]GlcNAc(b1-3)Gal(b1-4)[Fuc(a1-3)]GlcNAc
# How it was run: as §1
# [11] = target: GlcNAc(b1-3)Gal(b1-4)GlcNAc(b1-3)Gal(b1-4)GlcNAc
# How it was run: as §1
# [12] = target: GlcNAc(b1-3)[GlcNAc(b1-6)]GlcNAc(b1-4)GlcNAc
# How it was run: as §1
# [13] = target: GlcNAc(b1-6)Gal(b1-4)GlcNAc
# How it was run: as §1
# Man(a1-2)Man(a1-3)Man = target: Man(a1-2)Man(a1-3)Man
# How it was run: as §1
# [14] = target: Neu5Ac(a2-3)Gal(b1-3)GalNAc(b1-3)Gal(a1-4)Gal(b1-4)Glc
# How it was run: as §1
# Neu5Ac(a2-3)Gal(b1-4)Glc = target: Neu5Ac(a2-3)Gal(b1-4)Glc
# How it was run: as §1
# [15] = target: Neu5Ac(a2-3)Gal(b1-4)GlcNAc(b1-2)Man(a1-3)[GlcNAc(b1-2)Man(b1-4)GlcNAc(b1-2)Man(a1-6)]Man(b1-4)GlcNAc(b1-4)GlcNAc
# How it was run: as §1
# [16] = target: Neu5Ac(a2-3)Gal(b1-4)GlcNAc(b1-3)Gal(b1-4)[Fuc(a1-3)]GlcNAc
# How it was run: as §1
# [17] = target: Neu5Ac(a2-6)Gal(b1-4)GlcNAc(b1-2)Man(a1-3)[GlcNAc(b1-2)Man(a1-6)]Man(b1-4)GlcNAc(b1-4)GlcNAc
# How it was run: as §1
# Neu5Ac(a2-8)Neu5Ac = target: Neu5Ac(a2-8)Neu5Ac
# How it was run: as §1
# [18] = target: Neu5Ac(b2-6)Gal(b1-4)GlcNAc
# How it was run: as §1
# [19] = target: Neu5Gc(a2-3)Gal(b1-4)GlcNAc
# How it was run: as §1
binder,measurement,setting,value
B1,glycan array binding signal (z-score),Fuc(a1-2)Gal(b1-4)GlcNAc,-0.112
same,glycan array binding signal (z-score),[1],-0.173
same,glycan array binding signal (z-score),[2],-0.407
same,glycan array binding signal (z-score),[3],-0.312
same,glycan array binding signal (z-score),[4],-0.198
same,glycan array binding signal (z-score),[5],-0.1
same,glycan array binding signal (z-score),[6],3.68
same,glycan array binding signal (z-score),Gal(a1-3)Gal(b1-3)GlcNAc,-0.253
same,glycan array binding signal (z-score),Gal(a1-3)GalNAc,0.053
same,glycan array binding signal (z-score),[7],-0.142
same,glycan array binding signal (z-score),Gal6S(b1-4)GlcNAc6S,0.403
same,glycan array binding signal (z-score),GalNAc(a1-3)Gal,6.1
same,glycan array binding signal (z-score),GalNAc(b1-3)Gal,3
same,glycan array binding signal (z-score),[8],4.61
same,glycan array binding signal (z-score),[9],6.97
same,glycan array binding signal (z-score),GalNAc(b1-4)GlcNAc,5.32
same,glycan array binding signal (z-score),Glc(a1-6)Glc(a1-6)Glc,-0.343
same,glycan array binding signal (z-score),[10],0.158
same,glycan array binding signal (z-score),[11],-0.207
same,glycan array binding signal (z-score),[12],-0.467
same,glycan array binding signal (z-score),[13],-0.344
same,glycan array binding signal (z-score),Man(a1-2)Man(a1-3)Man,-0.3
same,glycan array binding signal (z-score),[14],-0.295
same,glycan array binding signal (z-score),Neu5Ac(a2-3)Gal(b1-4)Glc,-0.186
same,glycan array binding signal (z-score),[15],-0.291
same,glycan array binding signal (z-score),[16],-0.158
same,glycan array binding signal (z-score),[17],-0.226
same,glycan array binding signal (z-score),Neu5Ac(a2-8)Neu5Ac,-0.215
same,glycan array binding signal (z-score),[18],-0.415
same,glycan array binding signal (z-score),[19],-0.366
